What was measured:
Assay in all cases: DAPPL (digital affinity profiling via proximity ligation, sequencing); 10 mM Tris-HCl pH 7.5, 50 mM NaCl, 1 mM DTT, 4% glycerol, room temperature, 30 min; GST-TFs on glutathione beads, 16-mer random dsDNA library, 0.1% formaldehyde crosslink after washing; high values mean tight binding
FLI1 = target: T1, FLI1 (Homo sapiens, UniProt Q01543 1-452); conditions: protein: recombinant; tags: N-terminal GST; dsDNA, one strand shown
T1 sequence: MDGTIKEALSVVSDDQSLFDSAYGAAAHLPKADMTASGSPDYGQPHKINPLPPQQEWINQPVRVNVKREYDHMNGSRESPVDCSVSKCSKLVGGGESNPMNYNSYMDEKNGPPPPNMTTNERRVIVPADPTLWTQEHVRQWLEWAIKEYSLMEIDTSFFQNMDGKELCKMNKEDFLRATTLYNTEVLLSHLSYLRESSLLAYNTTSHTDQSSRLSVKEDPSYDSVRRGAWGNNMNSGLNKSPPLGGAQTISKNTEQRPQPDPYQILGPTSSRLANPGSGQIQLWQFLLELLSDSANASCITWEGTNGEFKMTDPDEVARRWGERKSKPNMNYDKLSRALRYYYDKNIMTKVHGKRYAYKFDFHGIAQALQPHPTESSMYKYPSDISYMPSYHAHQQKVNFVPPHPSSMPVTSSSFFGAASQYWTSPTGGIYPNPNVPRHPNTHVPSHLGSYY
How it was run: (§1)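 Beads coated with glutathione captured GST-fused human transcription factors that had been expressed in yeast, and the factors were then given DNA barcodes and pooled with a tag-only sample. The pools were incubated with 200 nmole of a random double-stranded 16-mer DNA library in Tris/NaCl/DTT/glycerol buffer for 30 min at room temperature, washed, crosslinked with 0.1% formaldehyde and proximity-ligated with BsaI/T4 ligase at 37 °C for 1 h. PCR amplification and Illumina NextSeq500 sequencing came last. Binding signal is each hexamer's read frequency for a factor divided by its frequency for the tag-only sample.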

ELK1 = target: T2, ELK1 (Homo sapiens, UniProt P19419 1-428); conditions: protein: recombinant; tags: N-terminal GST; dsDNA, one strand shown
T2 sequence: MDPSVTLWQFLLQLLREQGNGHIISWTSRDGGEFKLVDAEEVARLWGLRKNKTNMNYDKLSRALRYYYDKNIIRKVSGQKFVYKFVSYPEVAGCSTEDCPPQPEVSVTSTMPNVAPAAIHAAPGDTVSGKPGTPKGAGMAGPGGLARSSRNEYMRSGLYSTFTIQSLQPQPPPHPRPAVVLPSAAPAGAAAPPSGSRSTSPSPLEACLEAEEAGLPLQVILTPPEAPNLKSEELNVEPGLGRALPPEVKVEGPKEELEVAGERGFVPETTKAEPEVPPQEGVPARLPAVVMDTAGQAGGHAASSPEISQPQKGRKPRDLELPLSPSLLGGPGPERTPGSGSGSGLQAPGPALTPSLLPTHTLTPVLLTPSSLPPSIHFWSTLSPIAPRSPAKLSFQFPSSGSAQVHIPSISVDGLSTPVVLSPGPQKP
How it was run: as §1

GABPA = target: T3, GABPA (Homo sapiens, UniProt Q06546 1-454); conditions: protein: recombinant; tags: N-terminal GST; dsDNA, one strand shown
T3 sequence: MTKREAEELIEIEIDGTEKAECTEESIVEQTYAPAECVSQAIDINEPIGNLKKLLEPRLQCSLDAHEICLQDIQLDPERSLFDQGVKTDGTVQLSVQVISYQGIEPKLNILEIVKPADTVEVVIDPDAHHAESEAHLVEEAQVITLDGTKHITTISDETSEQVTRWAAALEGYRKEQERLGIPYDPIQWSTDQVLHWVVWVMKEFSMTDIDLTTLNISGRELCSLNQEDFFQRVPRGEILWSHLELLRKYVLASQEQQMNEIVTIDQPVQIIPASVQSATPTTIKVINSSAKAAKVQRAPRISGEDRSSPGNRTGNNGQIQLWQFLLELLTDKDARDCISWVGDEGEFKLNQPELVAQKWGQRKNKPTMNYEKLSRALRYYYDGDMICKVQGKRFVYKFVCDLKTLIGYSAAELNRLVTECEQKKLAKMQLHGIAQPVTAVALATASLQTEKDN
How it was run: as §1

ERG = target: T4, ERG (Homo sapiens, UniProt P11308 1-479); conditions: protein: recombinant; tags: N-terminal GST; dsDNA, one strand shown
T4 sequence: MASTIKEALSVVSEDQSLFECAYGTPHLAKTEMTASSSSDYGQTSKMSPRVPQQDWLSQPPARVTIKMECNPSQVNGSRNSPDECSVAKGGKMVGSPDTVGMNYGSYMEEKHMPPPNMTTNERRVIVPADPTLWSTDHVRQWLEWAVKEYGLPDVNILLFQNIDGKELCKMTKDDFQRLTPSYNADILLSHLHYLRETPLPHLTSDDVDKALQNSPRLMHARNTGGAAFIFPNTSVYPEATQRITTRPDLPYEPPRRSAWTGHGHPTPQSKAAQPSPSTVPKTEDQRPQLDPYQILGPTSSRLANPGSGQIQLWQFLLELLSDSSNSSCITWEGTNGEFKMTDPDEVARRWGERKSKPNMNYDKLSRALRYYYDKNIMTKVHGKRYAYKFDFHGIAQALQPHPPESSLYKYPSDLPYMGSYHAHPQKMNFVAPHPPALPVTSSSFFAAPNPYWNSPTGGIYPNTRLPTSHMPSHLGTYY
How it was run: as §1

ELF1 = ELF1 (Homo sapiens, UniProt P32519 1-619); conditions: protein: recombinant; tags: N-terminal GST; dsDNA, one strand shown
How it was run: as §1

EHF = target: T5, EHF (Homo sapiens, UniProt Q9NZC4 1-300); conditions: protein: recombinant; tags: N-terminal GST; dsDNA, one strand shown
T5 sequence: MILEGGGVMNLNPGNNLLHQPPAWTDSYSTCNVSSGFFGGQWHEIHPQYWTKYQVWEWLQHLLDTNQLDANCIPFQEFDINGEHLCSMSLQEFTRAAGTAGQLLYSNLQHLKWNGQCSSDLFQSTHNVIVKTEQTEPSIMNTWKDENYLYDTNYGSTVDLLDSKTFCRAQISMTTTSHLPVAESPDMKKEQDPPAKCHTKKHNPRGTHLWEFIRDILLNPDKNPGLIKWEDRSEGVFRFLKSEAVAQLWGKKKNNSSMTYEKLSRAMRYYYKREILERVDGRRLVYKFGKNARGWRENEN
How it was run: as §1

SPI1 = SPI1 (Homo sapiens, UniProt P17947 1-270); conditions: protein: recombinant; tags: N-terminal GST; dsDNA, one strand shown
How it was run: as §1

SPIB = SPIB (Homo sapiens, UniProt Q01892 1-262); conditions: protein: recombinant; tags: N-terminal GST; dsDNA, one strand shown
How it was run: as §1

ELK3 = target: T6, ELK3 (Homo sapiens, UniProt P41970 1-407); conditions: protein: recombinant; tags: N-terminal GST; dsDNA, one strand shown
T6 sequence: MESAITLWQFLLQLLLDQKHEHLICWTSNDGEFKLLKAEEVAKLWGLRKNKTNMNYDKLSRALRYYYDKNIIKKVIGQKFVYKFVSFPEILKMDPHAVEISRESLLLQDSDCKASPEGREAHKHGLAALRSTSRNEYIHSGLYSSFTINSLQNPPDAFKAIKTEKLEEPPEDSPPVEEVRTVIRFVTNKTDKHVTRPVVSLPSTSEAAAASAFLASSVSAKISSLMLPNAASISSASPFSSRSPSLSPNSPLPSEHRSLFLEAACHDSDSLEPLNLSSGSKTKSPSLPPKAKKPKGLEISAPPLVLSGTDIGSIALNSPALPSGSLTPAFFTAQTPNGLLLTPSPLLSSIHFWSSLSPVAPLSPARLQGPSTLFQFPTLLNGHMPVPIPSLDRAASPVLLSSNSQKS
How it was run: as §1

FEV = target: T7, FEV (Homo sapiens, UniProt Q99581 1-238); conditions: protein: recombinant; tags: N-terminal GST; dsDNA, one strand shown
T7 sequence: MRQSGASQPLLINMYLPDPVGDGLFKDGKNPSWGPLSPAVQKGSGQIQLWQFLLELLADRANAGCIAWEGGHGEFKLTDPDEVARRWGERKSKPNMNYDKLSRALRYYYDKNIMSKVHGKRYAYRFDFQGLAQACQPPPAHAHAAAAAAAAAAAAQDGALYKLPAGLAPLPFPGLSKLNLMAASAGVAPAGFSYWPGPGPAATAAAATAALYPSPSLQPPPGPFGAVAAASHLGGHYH
How it was run: as §1

ETV5 = ETV5 (Homo sapiens, UniProt P41161 1-510); conditions: protein: recombinant; tags: N-terminal GST; dsDNA, one strand shown
How it was run: as §1

HSF1 = HSF1 (Homo sapiens, UniProt Q00613 1-529); conditions: protein: recombinant; tags: N-terminal GST; chain copies: 3; dsDNA, one strand shown
How it was run: as §1

SPIC = target: T8, SPIC (Homo sapiens, UniProt Q8N5J4 1-248); conditions: protein: recombinant; tags: N-terminal GST; dsDNA, one strand shown
T8 sequence: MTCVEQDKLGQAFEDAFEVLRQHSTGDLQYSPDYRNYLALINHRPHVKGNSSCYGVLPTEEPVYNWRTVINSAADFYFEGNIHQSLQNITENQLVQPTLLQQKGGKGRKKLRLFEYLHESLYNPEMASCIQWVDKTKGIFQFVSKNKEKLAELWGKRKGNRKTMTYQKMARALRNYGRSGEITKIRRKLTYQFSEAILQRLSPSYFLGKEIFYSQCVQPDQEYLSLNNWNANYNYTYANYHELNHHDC
How it was run: as §1

ELF4 = ELF4 (Homo sapiens, UniProt Q99607 1-663); conditions: protein: recombinant; tags: N-terminal GST; dsDNA, one strand shown
How it was run: as §1

ELK4 = target: T9, ELK4 (Homo sapiens, UniProt P28324-2 1-405); conditions: protein: recombinant; tags: N-terminal GST; dsDNA, one strand shown
T9 sequence: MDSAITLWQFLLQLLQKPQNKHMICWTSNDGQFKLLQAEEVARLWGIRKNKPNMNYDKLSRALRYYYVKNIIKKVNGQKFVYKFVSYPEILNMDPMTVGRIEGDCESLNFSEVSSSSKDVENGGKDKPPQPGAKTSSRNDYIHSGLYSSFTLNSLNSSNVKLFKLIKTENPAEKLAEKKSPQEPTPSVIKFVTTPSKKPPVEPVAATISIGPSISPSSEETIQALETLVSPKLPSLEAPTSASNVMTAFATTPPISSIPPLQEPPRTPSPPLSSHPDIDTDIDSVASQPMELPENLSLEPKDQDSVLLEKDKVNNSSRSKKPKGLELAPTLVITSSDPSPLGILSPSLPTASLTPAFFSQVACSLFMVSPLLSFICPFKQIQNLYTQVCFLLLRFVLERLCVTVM
How it was run: as §1

ETV2 = target: T10, ETV2 (Homo sapiens, UniProt O00321 1-342); conditions: protein: recombinant; tags: N-terminal GST; dsDNA, one strand shown
T10 sequence: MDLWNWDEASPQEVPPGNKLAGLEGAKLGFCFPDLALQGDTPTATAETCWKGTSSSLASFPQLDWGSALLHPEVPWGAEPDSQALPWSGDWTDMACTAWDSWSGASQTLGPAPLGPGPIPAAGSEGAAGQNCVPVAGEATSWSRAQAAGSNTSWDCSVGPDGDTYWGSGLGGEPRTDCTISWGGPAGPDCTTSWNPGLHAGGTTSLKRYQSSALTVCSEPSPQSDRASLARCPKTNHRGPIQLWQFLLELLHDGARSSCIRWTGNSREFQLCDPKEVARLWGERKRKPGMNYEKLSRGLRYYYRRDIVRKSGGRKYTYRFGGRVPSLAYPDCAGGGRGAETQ
How it was run: as §1

ELF3 = target: T11, ELF3 (Homo sapiens, UniProt P78545 1-371); conditions: protein: recombinant; tags: N-terminal GST; dsDNA, one strand shown
T11 sequence: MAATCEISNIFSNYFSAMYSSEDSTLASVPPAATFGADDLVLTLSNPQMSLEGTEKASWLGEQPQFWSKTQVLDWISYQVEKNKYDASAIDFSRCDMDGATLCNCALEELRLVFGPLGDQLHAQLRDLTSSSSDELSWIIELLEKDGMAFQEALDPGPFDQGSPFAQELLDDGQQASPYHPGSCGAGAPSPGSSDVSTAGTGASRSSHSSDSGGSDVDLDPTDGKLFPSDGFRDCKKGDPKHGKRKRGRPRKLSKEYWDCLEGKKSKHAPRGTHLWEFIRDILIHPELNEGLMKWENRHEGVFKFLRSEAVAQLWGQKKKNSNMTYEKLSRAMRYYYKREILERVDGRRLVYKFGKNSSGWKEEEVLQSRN
How it was run: as §1

CRX = CRX (Homo sapiens, UniProt O43186 1-299); conditions: protein: recombinant; tags: N-terminal GST; dsDNA, one strand shown
How it was run: as §1

ETV1 = ETV1 (Homo sapiens, UniProt P50549 1-477); conditions: protein: recombinant; tags: N-terminal GST; dsDNA, one strand shown
How it was run: as §1

HSF1, sequence (Q00613 whole entry): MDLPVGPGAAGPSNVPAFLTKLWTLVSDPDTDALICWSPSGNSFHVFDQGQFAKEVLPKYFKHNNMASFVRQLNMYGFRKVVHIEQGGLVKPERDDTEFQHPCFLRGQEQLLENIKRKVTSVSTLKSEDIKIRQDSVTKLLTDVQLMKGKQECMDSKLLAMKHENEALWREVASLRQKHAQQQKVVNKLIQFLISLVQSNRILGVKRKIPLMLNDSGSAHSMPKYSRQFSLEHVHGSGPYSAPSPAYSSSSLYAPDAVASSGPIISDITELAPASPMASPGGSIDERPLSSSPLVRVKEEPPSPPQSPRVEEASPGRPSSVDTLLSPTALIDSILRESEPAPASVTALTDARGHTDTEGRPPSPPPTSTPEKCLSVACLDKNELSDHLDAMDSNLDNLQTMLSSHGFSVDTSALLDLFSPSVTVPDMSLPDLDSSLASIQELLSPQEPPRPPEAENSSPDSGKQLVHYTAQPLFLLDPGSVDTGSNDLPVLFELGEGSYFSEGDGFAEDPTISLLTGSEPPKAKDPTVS
ETV1, sequence (P50549 whole entry): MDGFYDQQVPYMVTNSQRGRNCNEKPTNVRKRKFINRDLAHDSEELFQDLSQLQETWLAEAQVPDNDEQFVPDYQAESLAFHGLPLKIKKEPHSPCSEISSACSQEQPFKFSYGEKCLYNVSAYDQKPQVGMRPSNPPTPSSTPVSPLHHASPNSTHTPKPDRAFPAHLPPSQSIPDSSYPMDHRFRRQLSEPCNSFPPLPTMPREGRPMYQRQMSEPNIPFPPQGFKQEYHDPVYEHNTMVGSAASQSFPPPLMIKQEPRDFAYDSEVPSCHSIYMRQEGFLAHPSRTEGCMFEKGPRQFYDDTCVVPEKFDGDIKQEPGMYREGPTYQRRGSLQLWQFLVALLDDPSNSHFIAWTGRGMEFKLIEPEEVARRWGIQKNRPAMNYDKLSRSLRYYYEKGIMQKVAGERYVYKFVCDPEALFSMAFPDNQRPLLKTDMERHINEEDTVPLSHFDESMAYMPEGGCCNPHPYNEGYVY
ELF1, sequence (P32519 whole entry): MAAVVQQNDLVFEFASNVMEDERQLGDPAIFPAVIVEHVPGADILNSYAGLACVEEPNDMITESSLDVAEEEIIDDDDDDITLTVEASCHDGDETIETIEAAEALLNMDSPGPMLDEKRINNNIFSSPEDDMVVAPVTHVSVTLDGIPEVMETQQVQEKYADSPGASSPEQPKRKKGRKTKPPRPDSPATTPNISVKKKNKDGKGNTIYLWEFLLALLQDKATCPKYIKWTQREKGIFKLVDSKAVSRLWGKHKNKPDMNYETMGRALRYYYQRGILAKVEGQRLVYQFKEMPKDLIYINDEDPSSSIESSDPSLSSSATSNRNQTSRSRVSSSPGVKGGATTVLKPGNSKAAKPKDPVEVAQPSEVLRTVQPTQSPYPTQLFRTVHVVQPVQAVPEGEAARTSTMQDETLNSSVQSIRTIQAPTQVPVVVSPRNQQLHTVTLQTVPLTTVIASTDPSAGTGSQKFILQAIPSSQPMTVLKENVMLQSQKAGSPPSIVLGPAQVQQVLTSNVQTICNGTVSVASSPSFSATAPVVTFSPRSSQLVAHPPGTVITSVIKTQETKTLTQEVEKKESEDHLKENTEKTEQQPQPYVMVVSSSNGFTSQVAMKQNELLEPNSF
SPIB, sequence (Q01892 whole entry): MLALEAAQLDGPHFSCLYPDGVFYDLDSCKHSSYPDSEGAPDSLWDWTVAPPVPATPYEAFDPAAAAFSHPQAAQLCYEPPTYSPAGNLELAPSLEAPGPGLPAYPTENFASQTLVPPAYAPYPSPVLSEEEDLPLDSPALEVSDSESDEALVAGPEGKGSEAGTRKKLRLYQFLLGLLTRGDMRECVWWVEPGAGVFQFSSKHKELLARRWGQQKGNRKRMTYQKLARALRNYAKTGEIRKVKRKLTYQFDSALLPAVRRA
CRX, sequence (O43186 whole entry): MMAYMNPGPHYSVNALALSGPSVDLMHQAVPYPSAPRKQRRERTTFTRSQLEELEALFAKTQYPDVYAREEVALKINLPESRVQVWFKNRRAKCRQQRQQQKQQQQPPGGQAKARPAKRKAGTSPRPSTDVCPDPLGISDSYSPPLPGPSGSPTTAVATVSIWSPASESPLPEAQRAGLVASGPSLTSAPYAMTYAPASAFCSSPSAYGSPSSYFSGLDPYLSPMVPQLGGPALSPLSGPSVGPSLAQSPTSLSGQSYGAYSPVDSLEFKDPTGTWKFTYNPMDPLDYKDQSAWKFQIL
ELF4, sequence (Q99607 whole entry): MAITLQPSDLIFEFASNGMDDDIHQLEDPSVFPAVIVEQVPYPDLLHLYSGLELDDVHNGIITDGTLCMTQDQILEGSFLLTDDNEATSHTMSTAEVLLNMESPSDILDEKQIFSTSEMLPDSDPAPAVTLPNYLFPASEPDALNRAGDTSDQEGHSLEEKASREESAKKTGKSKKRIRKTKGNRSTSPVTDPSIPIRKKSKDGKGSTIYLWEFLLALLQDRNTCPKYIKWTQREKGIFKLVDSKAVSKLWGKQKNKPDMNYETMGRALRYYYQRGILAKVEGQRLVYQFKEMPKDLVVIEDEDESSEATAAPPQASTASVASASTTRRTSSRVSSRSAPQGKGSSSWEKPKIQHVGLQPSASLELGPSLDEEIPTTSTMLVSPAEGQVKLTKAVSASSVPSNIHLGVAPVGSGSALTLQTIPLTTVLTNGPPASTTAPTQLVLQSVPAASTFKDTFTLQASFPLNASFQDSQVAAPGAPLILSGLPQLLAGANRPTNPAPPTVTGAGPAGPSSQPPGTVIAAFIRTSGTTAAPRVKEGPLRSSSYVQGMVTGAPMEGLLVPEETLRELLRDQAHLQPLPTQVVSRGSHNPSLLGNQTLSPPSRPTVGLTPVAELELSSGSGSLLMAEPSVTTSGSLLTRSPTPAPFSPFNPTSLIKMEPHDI
ETV5, sequence (P41161 whole entry): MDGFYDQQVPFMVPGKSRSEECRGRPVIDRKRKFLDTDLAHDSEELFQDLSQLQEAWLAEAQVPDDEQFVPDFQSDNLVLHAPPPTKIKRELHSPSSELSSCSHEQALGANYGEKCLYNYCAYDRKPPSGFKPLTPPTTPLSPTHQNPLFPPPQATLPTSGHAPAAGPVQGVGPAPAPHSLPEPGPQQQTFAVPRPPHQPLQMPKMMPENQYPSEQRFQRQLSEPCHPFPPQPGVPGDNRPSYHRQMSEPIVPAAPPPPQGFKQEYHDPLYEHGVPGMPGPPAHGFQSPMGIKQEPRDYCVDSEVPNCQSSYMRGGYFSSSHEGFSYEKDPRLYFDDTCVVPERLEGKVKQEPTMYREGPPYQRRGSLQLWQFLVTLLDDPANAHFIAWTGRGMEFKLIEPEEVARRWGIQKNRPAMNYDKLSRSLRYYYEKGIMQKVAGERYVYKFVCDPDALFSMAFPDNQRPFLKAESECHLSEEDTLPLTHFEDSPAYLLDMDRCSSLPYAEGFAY

In the case of CATACT, the binding signal (FLI1) is reported as 1.34 fold enrichment (6-mer frequency, TF over GST control), the binding signal (ELK1) is reported as 1.29 fold enrichment (6-mer frequency, TF over GST control) and the binding signal (GABPA) is reported as 1.36 fold enrichment (6-mer frequency, TF over GST control). For the same sequence, the binding signal (ERG) was 1.27 fold enrichment (6-mer frequency, TF over GST control), the binding signal (ELF1) was 1.34 fold enrichment (6-mer frequency, TF over GST control) and the binding signal (EHF) was 1.31 fold enrichment (6-mer frequency, TF over GST control). For the same sequence, the binding signal (SPI1) was 1.33 fold enrichment (6-mer frequency, TF over GST control), the binding signal (SPIB) was 1.29 fold enrichment (6-mer frequency, TF over GST control) and the binding signal (ELK3) was 1.29 fold enrichment (6-mer frequency, TF over GST control). The binding signal (FEV) was 1.27 fold enrichment (6-mer frequency, TF over GST control), the binding signal (ETV5) was 1.2 fold enrichment (6-mer frequency, TF over GST control) and the binding signal (HSF1) was 1.2 fold enrichment (6-mer frequency, TF over GST control). For the same sequence, the binding signal (SPIC) was 1.23 fold enrichment (6-mer frequency, TF over GST control), the binding signal (ELF4) was 1.35 fold enrichment (6-mer frequency, TF over GST control) and the binding signal (ELK4) was 1.34 fold enrichment (6-mer frequency, TF over GST control). The binding signal (ETV2) was 1.47 fold enrichment (6-mer frequency, TF over GST control), the binding signal (ELF3) was 1.34 fold enrichment (6-mer frequency, TF over GST control) and the binding signal (CRX) was 1.24 fold enrichment (6-mer frequency, TF over GST control). For the same sequence, the binding signal (ETV1) was 1.33 fold enrichment (6-mer frequency, TF over GST control).

— article PMC7862700, “An all-to-all approach to the identification of sequence-specific readers for epigenetic DNA modifications on cytosine”
